In PubChem BioAssay (NCI):
Several values for one entry are separate records, joined by “and”; a condition that tells them apart may be missing. Identical values can stand only once. This is part of a sample that, as a whole, favours compounds with a hit. Of some 83,000 tested, about 20% had one in any assay.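 48-hour exposure, single concentration, 96-well plates; percent growth endpoint where 0 means no net growth. Active: below 10.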 Activity calls are given as the source filed them.

System: MDA-MB-468 breast
Assay: NCI-60 one-dose screen, 48 h (100 = growth as untreated, 0 = no growth, -100 = all killed)

| Compound | growth (10 µM) | growth (100 µM) | growth (10 µM unless noted) |
| --- | --- | --- | --- |
| O=C(Nc1cccc(Br)c1)Oc1cccc2cccnc12 | 103% (inactive) | -8.71% (active) | – |
| CCN(Cc1ccccc1)c1ccc(/C=C2\COc3ccccc3C2=O)cc1 | 118% (inactive) | 7.2% (active) | – |
| O=c1c2cccc3c(N4CCOCC4)ccc(c32)c2nc3ccccc3n12 | – | – | -63.5% (active) |
| CN1CCN(CCCN2c3ccccc3Sc3ccc(Cl)cc32)CC1 | – | – | -0.133% (active) and 70.8% (inactive) |
| O=C(Nc1c(Cl)cccc1Cl)Oc1cccc2cccnc12 | 19.5% (inactive) | -0.346% (active) | – |
